TRHR ag – TRH receptor (human) agonism | hit rate 0.18% among 360,000 | P34981 | TRHR cells, calcium flux fluo-8, FDSS agonist mode | AID 493084 | activation, % at 2 µM
Target sequence (P34981 whole entry, looked up): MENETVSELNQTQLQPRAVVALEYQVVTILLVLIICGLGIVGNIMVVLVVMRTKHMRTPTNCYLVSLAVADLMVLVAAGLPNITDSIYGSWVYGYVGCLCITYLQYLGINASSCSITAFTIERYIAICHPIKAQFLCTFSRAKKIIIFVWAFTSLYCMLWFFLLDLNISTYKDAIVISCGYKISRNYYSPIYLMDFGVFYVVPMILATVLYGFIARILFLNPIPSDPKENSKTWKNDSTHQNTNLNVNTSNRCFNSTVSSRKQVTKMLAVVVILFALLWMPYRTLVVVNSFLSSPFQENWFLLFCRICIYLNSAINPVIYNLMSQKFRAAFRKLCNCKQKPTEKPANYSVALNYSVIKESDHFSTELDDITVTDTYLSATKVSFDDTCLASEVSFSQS
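TRHR-expressing cells, plated overnight in medium with 10% serum, were loaded with fluo-8 calcium dye at room temperature. After a 10 s baseline, library compound was pin-added and calcium release was recorded kinetically (ex 480/em 530) as agonist response.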
TRHR PAM – allosterically enhances the human TRH receptor | P34981 | hit rate 0.66% among 360,000 | AID 493056 | enhancement, % at 2 µM | TRHR cells, fluo-8 calcium fluorescence, EC20 TRH enhancement; in the data active = enhancement above about 30%
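TRHR-expressing cells loaded with fluo-8 calcium dye were read kinetically (ex 480/em 530) during compound addition, then stimulated with an EC20 of TRH (10 nM final). Enhancement of the Gq-mediated intracellular calcium response was scored.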
D1 antagonist – blocks dopamine activation of the human D1 receptor. activity change, negative = inhibition, % at 10 µM. HEK293 TREx D1 cells, calcium flux, dopamine EC80; stronger effect = lower value. hit rate 3.2% among 360,000. P21728; in the data active = activity change below about -30%
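Compound effects on dopamine-evoked calcium signalling were measured in tetracycline-induced HEK293 Trex D1 cells. Dopamine at EC80 followed a 180 s compound pre-read, and fluorescence was tracked kinetically for 180 s more.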
D1 agonist – human D1 receptor agonism; HEK293 T-REx D1 cells, calcium flux, agonist mode; activation, % at 2 µM; hit rate 1% among 360,000
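Agonism was scored from calcium flux recorded over 180 s (1 read/s) after pintool compound addition, following a 10-cycle baseline. Cells were inducible force-coupled HEK293 TREx D1, plated overnight at 30 C and loaded with no-wash calcium dye.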
D1 PAM – human D1 dopamine receptor positive modulation; potentiation, % at 10 µM; HEK293 TREx D1 cells, calcium flux, dopamine EC20 potentiation; hit rate 0.036% among 360,000; in the data active = potentiation above about 30%
Each line names hits and unclear results; the compound was inactive in the other large screens; ! = repeats disagree. Rows were chosen to be rich in hits. Some 4.6% of all compounds tested hit in one or more screens of this group. Cut-off read from the data, not from the text of the source, unless noted: active = activation above about 30%; inactive = the rest.

COCCNC(=O)CN(Cc1ccc2c(c1)OCO2)C(=O)CCC(=O)Nc1nccs1	none
CCc1ccc2[nH]cc(S(=O)(=O)c3ccc(C(C)C)cc3)c(=O)c2c1	none
CN(C)C(=O)/C(=C\c1ccc(-c2cccc([N+](=O)[O-])c2)o1)NC(=O)c1ccccc1	none
CCOC(=O)c1c(-c2ccccc2)csc1NC(=O)c1nc(SCC)ncc1Cl	none
Cc1nc(CSc2nsc(/C=C/N(C)C)c2C#N)cs1	D1 agonist 31.0
O=C1CC(c2cccc(O)c2)Oc2ccccc21 (stereo unspecified)	D1 antagonist -32
COc1cc(OC)c2c(C)cc(=O)oc2c1C(CCN1CCN(c2ccccc2)CC1)c1ccc2c(c1)OCO2 (stereo unspecified)	D1 antagonist -79.5
O=C1c2cccnc2C(=O)N1Cc1ccc(S(=O)(=O)N2CCOc3ccccc32)cc1	none
CCOC(=O)C/C(C)=N/NC(=O)C1CC1(c1ccccc1)c1ccccc1 (stereo unspecified)	none
CCN(CC)S(=O)(=O)c1nnc(NC(=O)c2ccc(C(C)C)cc2)s1	none
O=C(CNS(=O)(=O)c1ccc(Br)s1)N1CCN(c2ccc(F)cc2)CC1	D1 antagonist -51!
O=C(O)c1ccc(/C=C2/SC(=S)N(Cc3ccccc3)C2=O)cc1	D1 PAM 30.2
COC(=O)CNc1c(-c2ccccc2)nc2ccc(Br)cn12	TRHR PAM 38
CCOc1ccc(NC(=O)CN(C)C(=O)c2ccc(C3SCCS3)cc2)cc1OCC	D1 antagonist -44.5
CN(C)S(=O)(=O)Oc1ccsc1C(=O)Nc1cccc(Cl)c1	D1 antagonist -41.5
CCCCC(=O)Nc1ccc(N2CCN(c3ccc(F)cc3)CC2)cc1	none
CCOC(=O)c1sc2ccccc2c1S(=O)(=O)Nc1ccc(N(C)C)cc1	none
Cc1ccc(-n2cc(C(=O)OCc3ccc(F)c(F)c3)c3ccccc3c2=O)cc1	none
Cc1ccc(-n2ncc3c(NCCc4ccccc4)ncnc32)cc1C	D1 antagonist -59
CCC(=O)N1CCCc2cc(S(=O)(=O)N3CCC(C(=O)Nc4ccc(C#N)cc4)CC3)ccc21	D1 antagonist -59
CS(=O)(=O)N(Cc1ccc(Cl)cc1)c1ccc(C(=O)Nc2cccnc2)cc1	D1 antagonist -38
COc1cccc(OC)c1OCCOc1ccc(C(=O)c2ccccc2)cc1	D1 antagonist -35.1
COc1ccc(CNC(=O)[C@@H](NC(=O)C2CCN(S(=O)(=O)c3ccc(C)cc3)CC2)C(C)C)cc1OC	D1 antagonist -33
O=C(CNC(=O)c1ccc(Cl)cc1)N/N=C/c1cccnc1	none
CN(C)CCCN(C(=O)c1ccc(S(=O)(=O)N(C)Cc2ccccc2)cc1)c1nc2cc3c(cc2s1)OCO3	D1 antagonist -55
CC1(C)Cc2cccc(OCC(=O)Nc3cccnc3Cl)c2O1	none
COc1ccc(/C=N/NC(=O)c2ccc3c(c2)NC(=O)C(C)(C)O3)cc1OC	none
CCC(=O)Nc1cccc(NC(=O)c2ccc(C)c([N+](=O)[O-])c2)c1	none
COc1ccc(S(=O)(=O)N2CCC(C(=O)NCc3ccc(C)cc3)CC2)cc1	none
C[C@@H](C(=O)Nc1ccc2c(c1)OCCO2)n1nnc2ccccc2c1=O	none
C=CCn1cc(C(=O)N2CCN(C)CC2)c(=O)c2cc(S(=O)(=O)N3CCCC3)ccc21	none (no result: D1 PAM)
O=C(Nc1ccc(Nc2ccccc2)cc1)N1CCOCC1	none
CCOC(=O)/C(=C/c1ccc(N2CCC(c3ccccc3)=N2)cc1)C(C)=O	TRHR ag 46, D1 agonist 105
CC(=O)c1c(Cl)nc2cccc3c2c1-c1ccccc1C3=O	TRHR PAM 34.3
CCN(CC)S(=O)(=O)c1cccc(NC(=O)COC(=O)c2n[nH]c(=O)c3ccccc23)c1	D1 antagonist -32
N#C/C(=C\c1c[nH]c2ccccc12)C(N)=O	none
CCc1nnc(SCC(=O)NCCC2=CCCCC2)nc1CC	none
COc1cc(OC)cc(N2C(=O)N(CC(=O)c3ccc(F)cc3)c3ccccc3S2(=O)=O)c1	none
COc1cc(/C=C2/SC(=S)N(CC3CCCO3)C2=O)ccc1O (stereo unspecified)	TRHR ag 64.2, D1 agonist 87.2
O=C(CSc1nnc(COc2ccc(Cl)cc2)o1)N1CCCCC1	D1 antagonist -31.5
CCCc1nc(C(C)(C)O)c(C(=O)O)n1Cc1ccc(-c2ccccc2-c2nn[nH]n2)cc1	D1 antagonist -43
COc1cccc(NC(=O)c2oc3ccccc3c2NC(=O)C2CCCCC2)c1	none
Cc1ccc(C)c(N2CCN(CCCNC(=O)c3cnn(-c4ccccc4)c3C3CCN(C(=O)OC(C)(C)C)CC3)CC2)c1	D1 antagonist -42
CCS(=O)(=O)c1c(Nc2cc(C)ccc2C)sc(C(=O)c2ccccc2)c1N	D1 agonist 41
CCC(NC(=O)Cc1c(C)c2ccc(OC)c(C)c2oc1=O)C(=O)NC(Cc1ccc(Cl)cc1)C(=O)O (stereo unspecified)	none
Cc1cc(C)nc(/N=C(\N)Nc2ccc(C(C)C)cc2)n1	D1 agonist 35
Cc1ccc(-c2nn(-c3ccccc3)cc2CSC(=N)N)cc1	D1 agonist 51.2
C[C@@H](NC(=O)c1ncn(Cc2ccccc2)c1C(=O)N[C@H](C)c1ccccc1)c1ccccc1	none
COc1ccc(CCNC(=O)CCc2c(C)nc3c4c(C)cc(C)nc4nn3c2C)cc1OC	none
Cc1ccccc1NC(=O)CCNC(=O)Cn1ccc2ccccc2c1=O	D1 antagonist -35
O=C(c1ccccc1)c1ccc(NCCCn2ccnc2)c([N+](=O)[O-])c1	D1 antagonist -35.5
CN1CCN(S(=O)(=O)c2ccc(NCc3ccc4c(c3)OCO4)nc2)CC1	D1 antagonist -33
Cc1nc(-c2ccccc2)sc1C(=O)CSc1ccc(Cl)cc1	none
Cc1csc2c(N3CCN(C(=O)Nc4ccccc4)CC3)ncnc12	none
CCN(CC)CCNC(=O)c1ccc(NC(=O)Cc2ccccc2F)cc1	none
CCOC(=O)CC1COc2ccccc2N1C(=O)c1cccc([N+](=O)[O-])c1 (stereo unspecified)	TRHR PAM 31
O=C(NCc1ccc2c(c1)OCO2)c1ccc(CSCc2ccc(Cl)cc2)o1	D1 antagonist -34
S=C(Nc1ccc(Cl)c(Cl)c1)NC1CCCCC1	D1 antagonist -40.8
